# Compound activity (PubChem BioAssay)
# NPC1 promoter act = activates the NPC1 promoter; Huh7 NPC1 promoter luciferase reporter, 24 h; Potency, µM (top dose mostly 9.22 µM), for inactives: at the highest dose activation, most hits filed as activators; 320,000 tested, 2.4% active; further: % of control where 0% means no effect; nearly all actives have a fitted effect of over 60% in size
#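 Stable NPC1-promoter luciferase Huh7 line; cpd (DMSO) 24 h, 37 °C, 5% CO2; Amplite luciferase reagent 10 min RT; luminescence readout. qHTS format.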
# ELG1 repair inh = inhibitors of ELG1-dependent DNA repair in HEK293T cells. 330,000 tested, 2.3% active. HEK293T ELG1-luciferase reporter, luminescence, 16 h; DNA damage induced by 5-fluorouridine. Potency, µM (series often up to 46.1 µM), for inactives: top-dose activity change, negative = inhibition, actives largely listed as inhibitors; further: on the % scale 0 is the no-effect control and ±100 the full control effect; nearly all actives have a fitted effect of over 55% in size
#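 5-Fluorouridine DNA damage + compound/DMSO, 2,000 cells/well, 16 h, 37 °C/5% CO2. ONE-Glo, 30 min RT, luminescence. Readout = decrease in reporter signal.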
# Rab9 prom act = activators of Rab9 promoter; AID 485297; 320,000 tested, 2.8% active; Huh7 Rab9 promoter-luciferase reporter, luminescence, 24 h; Potency, µM (titrated, usually from 9.22 µM), without a hit: at the top dose activation, negative = inhibition, most hits filed as activators; further: % of control where 0% means no effect; nearly all actives have a fitted effect of over 60% in size
#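 Stable Rab9-luc Huh7, 1500 cells/well, 2 h settle; cmpd in DMSO, 24 h, 37 °C/5% CO2; luciferase reagent 10 min RT; luminescence.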
# SMN2 splice enh = enhancers of SMN2 splice variant expression; HEK293 SMN2-luciferase splicing reporter, luminescence, 30-36 h; AID 1458; 210,000 tested, 2.8% active; Potency, µM (titrated, usually from 46.1 µM), inactives show at the highest dose activity change, positive = activation, actives largely listed as activators; further: % of control where 0% means no effect; nearly all actives have a fitted effect of over 55% in size
#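 qHTS luciferase splicing reporter: luminescence rises when SMN2 exon 7 is included in transfected HEK293 cells. Compound exposure lasted 30-36 h at 37C, with 4.5 mM final sodium butyrate as control, followed by a ONE-Glo read.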
# FLuc counter = firefly luciferase modulation, counter-screen for miR-21 project. P08659. AID 588342. 360,000 tested, 6.9% active. Potency, µM (doses to about 57.5 µM), without a hit: at the top dose activity change, negative = inhibition, hits mostly inhibitors. purified FLuc, Km substrates, luminescence inhibition;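 further: plate controls were vehicle for no effect and reference inhibitor for full effect; nearly all actives have a fitted effect of over 55% in size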
# Target sequence (P08659 whole entry, looked up): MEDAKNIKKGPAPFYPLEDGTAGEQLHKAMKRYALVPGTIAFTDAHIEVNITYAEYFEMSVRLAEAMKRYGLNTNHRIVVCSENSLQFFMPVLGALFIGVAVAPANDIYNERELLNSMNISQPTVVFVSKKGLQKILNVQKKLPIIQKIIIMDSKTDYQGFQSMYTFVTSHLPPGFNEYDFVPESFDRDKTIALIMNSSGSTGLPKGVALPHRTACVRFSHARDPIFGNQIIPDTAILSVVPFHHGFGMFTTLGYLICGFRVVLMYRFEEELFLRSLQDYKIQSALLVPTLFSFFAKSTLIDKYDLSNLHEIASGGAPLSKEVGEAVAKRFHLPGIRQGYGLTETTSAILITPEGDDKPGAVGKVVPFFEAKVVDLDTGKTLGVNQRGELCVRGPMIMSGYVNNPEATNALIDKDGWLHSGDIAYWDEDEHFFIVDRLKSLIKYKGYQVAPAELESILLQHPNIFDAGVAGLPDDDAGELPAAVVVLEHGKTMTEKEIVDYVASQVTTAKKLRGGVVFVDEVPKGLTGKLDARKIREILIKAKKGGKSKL
#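 Purified P. pyralis luciferase, 10 nM final, with Km-level 10 uM D-luciferin and 10 uM ATP in 50 mM Tris acetate pH 7.5, 10 mM Mg acetate, 0.01% Tween-20, 0.05% BSA; 6-point qHTS titration about 60 µM downward; luminescence read.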
# ELG1 genotox = inducers of genotoxicity in HEK293T ELG1-luciferase cells. HEK293T ELG1-luciferase reporter, luminescence, 16 h. Potency, µM (titrated, usually from 46 µM), for the others: at the top dose activity change, positive = activation, actives largely listed as activators. 330,000 tested, 1.3% active. AID 504466; further: % of control where 0% means no effect; nearly all actives have a fitted effect of over 60% in size
#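 Cells (2,000/well) expressing the ELG1-luciferase fusion are dosed by pin tool and kept 16 hr at 37 °C, 5% CO2. Signal comes from ONE-Glo luciferase reagent after 30 min at room temperature.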
# Starred values were filed as active, the others as inactive; ? = inconclusive; nt = no result given. Sampled rows, rich in hits. Any-hit rate of the full collection: about 9.3%. The call rests on the fitted dose curve; in most records, active means well fitted curve in the direction sought with a large enough effect; inconclusive means small, poorly fitted or top-dose-only effect, or another doubt; inactive means no such curve, though single readings can be large; an effect the other way counts as inactive or inconclusive. Potency means the concentration at half of the fitted maximal effect.
SMILES,NPC1 promoter act,ELG1 repair inh,Rab9 prom act,SMN2 splice enh,FLuc counter,ELG1 genotox
C[C@@H]1CC[C@@]23COC(=O)C2=CCC[C@@H]3[C@@]1(C)CC/C(=C/CO)CO,5%,10%,16%,nt,-1%,0%
Cn1c(=O)c2c(nc(NCCO)n2CCCc2ccccc2)n(C)c1=O,-2%,21µM*,-10%,nt,0%,-10%
O=C(Cc1c(F)cccc1Cl)N1CCOCC1,-1%,1%,-3%,-4%,2%,1%
Clc1ccc(-c2cc(COc3ccccc3)on2)cc1,15%,?,?,?,11µM*,-16%
O=C(CCCn1c(=S)[nH]c2ccc(Br)cc2c1=O)N1CCN(c2ccccn2)CC1,3%,18µM*,-1%,-17%,3%,-11%
CN(CC(=O)Nc1ccccc1Cl)C(=O)COC(=O)CCN1C(=O)C2CC=CCC2C1=O (centres undefined),-5%,24%,0%,nt,2%,2%
Nc1ccc(/C=C/c2ccc3ncccc3c2)cc1,0.45µM*,?,0.28µM*,nt,0.3µM*,?
COc1ccc(-c2c(C)nn3c(N)c(-c4ccccc4)cnc23)cc1OC,-4%,-16%,12%,nt,?,10%
COc1ccc(C(=O)CCC(=O)N2CCN(c3cccc(Cl)c3)CC2)cc1,-5%,-27%,0%,nt,-5%,-5%
Cc1ccc(N(C(=O)Nc2ccccc2)C2=NCC(C)S2)cc1 (centres undefined),0%,?,-6%,-4%,-18%,6%
CCOCC(=O)Nc1nc2ccc(C)cc2s1,?,?,1.8µM*,10µM*,9.5µM*,?
CCOC(=O)c1sc(-c2ccc(F)cc2)cc1N,?,?,2.5µM*,?,9.5µM*,14µM*
CC1=CC(c2ccccc2)=NS(=O)(=O)N1,nt,?,nt,nt,nt,15%
Cc1ccc(Nc2ncc3c(n2)CC(C)CC3=O)c(C)c1 (centres undefined),27%,?,?,nt,7.6µM*,7.3µM*
O=C1c2ccccc2NC(c2ccccc2)N1/N=C/c1ccccc1 (centres undefined),2.5µM*,?,2.5µM*,25µM*,?,20%
CC[C@]12c3[nH]c4ccccc4c3CCN1C(=O)C(CC(=O)NCCCn1ccnc1)C[C@@H]2C(=O)N1CCN(C(=O)C2CC2)CC1 (some centres undefined),nt,14%,nt,nt,nt,2%
CCN(CC)C(=O)c1ccc(COc2ccccc2Cl)cc1,4%,-2%,0%,-40%,?,?
COc1ccccc1NC(=O)COC(=O)c1ccccn1,-2%,11%,3%,nt,2%,1%
COC(=O)CC1Oc2ccccc2-n2cc(-c3ccc(Cl)cc3)nc21 (centres undefined),nt,nt,nt,?,4%,nt
CN(C)c1cc[n+](CC(=O)c2ccc(Br)cc2)cc1,-18%,9.2µM*,-10%,-63%,-1%,-6%
O=C(/C=C/c1ccco1)NC(=S)Nc1ccccn1,3.2µM*,?,2.8µM*,?,13µM*,15%
CCOc1ccccc1NC(=O)c1nn(C)c2c1CSc1ccccc1-2,nt,nt,nt,nt,-11%,nt
Cc1ccccc1CSCC(=O)NNC(=S)NCC1CCCO1 (centres undefined),-6%,?,-2%,nt,1%,-6%
COc1ccc(/C=N/NC(=O)c2ccc(COc3cccc4cccnc34)cc2)cc1O,1%,?,-7%,nt,13µM*,-6%
CC(=O)Nc1ccc(NC(=O)CSc2nc3ccccc3nc2N2CCC(C)CC2)cc1,0%,-12%,3%,-14%,4%,-21%
Cc1ccc(NC(=O)Nn2cnnc2)cc1Cl,-1%,7%,1%,nt,-3%,8%
